Measurements from the supplement of paper PMC6555819.

test system: VDR:RXRa (NR concentration 270 nM, RXRa partner concentration 90 nM); experiment: PBM binding z-score (relative to random genomic background probes); higher = stronger binding; sequences stand for … in GC…GCGATTGACAGCGTAGAATGAAGG
Experimental: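 Protein-binding microarray (Agilent 4x180K custom design, double-stranded 60-nt probes: 5' GC cap, 34-nt variable region, 24-nt constant primer region; full probe sequence given). Purified or IVT nuclear receptor:RXRα heterodimers (3:1 NR:RXRα, mostly 270:90 nM) or homodimers were incubated for 1 h in PBS with 2% milk and no ligand, then detected with Alexa488 antibodies. Fluorescence from o1-orientation probes (~5 replicates averaged) was converted to z-scores against 500 random hg19 background probes. Variable regions are seed direct-repeat (DR0–DR5) sites, all their single-nucleotide variants and half-site ablations.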

| Sequence | PBM binding z-score |
| --- | --- |
| CGTCCAAGGTCAATGCTCGGTCAGTGAAAGCATT | 4.21 |
| ATCTCTAGGTAAAGTCCAGTGAAAGATCGATAGA | -0.12 |
| CCTATTAGTTGACCCTAAGGGCAACCGAAGCTCG | 3.74 |
| ACAGACAGATGATGAAGGTAACTCAGGCTATCAT | 0.0494 |
| CCGACTGGGGCATAAGGCTACCATAAGCCAGCCC | -0.694 |
| CAAACTAGGTCAAGAGGTCAAAGTCCGCTTCCCG | 6.26 |
| CTACCAAGGTGAACCAGGTCGTTGATTACTATTC | 4.93 |
| CGTCCAAGGTCATAGGAGGTCAGTTAAGACAGAT | 6.3 |
| CAAACTAGGTCAAGGTCAAGGTCGGTTTGTGCCA | 5.24 |
| CAAACTAGGTCACGAAACGTCAAAGTCGAATGAC | 2.2 |
| TCATATAGGTAAACTGGTGAAAGTCCGTAAGTTA | 0.597 |
| CATACAGGGTCACCTAGGCCAGAGTAGGGACGGC | 5.14 |
| GCTGCTAGGTCAGGTTGGTCAGCTAGCGGGTACG | 0.267 |
| GCTGTTAGTTGAAAGGGCAACCGAATGATTCTCG | 0.572 |
| CCTACTGTGCCAAGGTCATTGATCAGTCAAAGCA | 3.52 |
| TCGAGCAGGCCAGAGGGTCACTCAAGAGGTACGG | 1.48 |
| TAGCCTAGGTCATGCGGGCCAGTCTAGTGTCGGC | 2.82 |
| GCTAGCAGGCGATTTGGGTCACTCAATGACGGGC | -0.205 |
| ACTATTAGTTGACTTAGGGCAACGGATACGACGC | 0.248 |
| GCGACTGGGGTATCAGCAGGTTACCATAACTTAA | -0.202 |

| Sequence | PBM binding z-score |
| --- | --- |
| ACTAGCATGCCAAGTTTGGGTCACTCAAACAAAG | 0.531 |
| CCTACTAGGTCATGGTCAGCTAATCTACAGTATG | 1.8 |
| CGAACTAGGTCATCCAGGACATTGAATACATTGA | 5.52 |
| TCTTGCAGATCAAGCAGGTTAAGAAAGCCTGAGT | 0.157 |
| ATACCAAGGGGATCGTGAGGTCGTTGATACTAAC | 1.88 |
| ATCGAAACGTCGAAGGTGAGTATACCCACCCGAA | -0.229 |
| CCACGGAGGACAGAAGGTCAGAGCTGTCCGCTTT | 0.979 |
| CGAACTAGGTCATCCAGGACAGTGTATACATTGA | 4.57 |
| CCTAGTGGGCCAAAAAGGTCATTGATGCCGATAA | 4.82 |
| CCGACTGGGGCATAAGCTTACCATAAGCCAGCCC | -0.79 |
| GCTCGGAGGACAAGGCCAGAGCTTTGTCCGTAGA | -1.03 |
| AGAATGAGGTTACTAAGATCAGGGAATTGCGGTC | 1.42 |
| AAGACAGGGTCACTAGGCCAGAGTAGGTACGAAT | 3.9 |
| GGAACGAGGGCAAGTTGATAGTAGAGTTTGATGG | 1.34 |
| ATCTCTAGGTAACCAAGTTCAGTGAATGCCGAAC | 4.23 |
| CGTCCAAGGTCAAAGATCAGTGAAGAGATGACGG | 4.44 |
| CCGAATGGGGCAAAGGTTACCATACTCAGTACGA | 1.77 |
| TCTAGCAGGCTAGAGGGTCACTCAAGAGGTACGG | 1.38 |
| TCTATTAGTTGATTAGCGCAACCGAAACAGCGGA | 0.694 |
| TCTGTTAGTTGAAGGGCAACCGACGAGTCCGTTT | 0.902 |
